Assay [1] concerns the target Mitogen-activated protein kinase 10 (Mus musculus) (UniProt Q61831). The assay is described as follows: JNK3 AlphaScreen Assay (AID 530).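 Also: kinase came from lysate of stimulated human HepG2 cells; signal reports phosphorylation of biotinylated GST-cJun 1-79 at Ser73 with 10 µM ATP; % is scaled to controls: 0 for no effect and ±100 for the full control effect.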 Summed up:
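Biotinylated GST-cJun(1-79) served as substrate for JNK3 in HepG2 lysates stimulated with IL-1beta and TNF-alpha. ATP was 10 uM final, pH 7.6. Ser73 phosphorylation was quantified by AlphaScreen (680 nm excitation).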

Assay [2] can be described thus: AP1 Signaling Pathway (AID 357).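 Also: ME-180 reporter cells stimulated with EGF at its EC50 level; % is scaled to controls: 0 for no effect and ±100 for the full control effect.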 Summed up:
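Read-out was the 460nm/530nm emission ratio (excitation 405nm) after CCF4 loading for 2.5 hours at room temperature. Cells carried an AP-1-driven beta-lactamase reporter, were stimulated with EC50 EGF plus compound for 5 hours, and AC50 values came from titrations.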

Assay [3] deals with Cytochrome P450 1A2 (Homo sapiens) (UniProt P05177). The experiment in a line: p450-cyp1a2 (AID 410; calls by dose curve; also: potency is read from the fitted curve at half-maximal effect;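 as to activity change, negative = inhibition: -100% = full effect of reference inhibitor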). Summed up: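 Read-out is luminescence from luciferin produced by CYP1A2 demethylation of Luciferin-ME (100uM, at Km). Detection reagent stopped the 60 min NADPH-dependent reaction; signals were normalized to 57 uM furafylline.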
A short description of assay [4]: NFAT Signaling Pathway (AID 444).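 Also: carbachol stimulus at about its EC50 of 1 µM final; % is scaled to controls: 0 for no effect and ±100 for the full control effect.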 The note with it: Jurkat NFAT-bla M1, carbachol, beta-lactamase ratio, 5 h. Summed up: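 Jurkat cells carrying an NFAT-driven β-lactamase reporter and co-transfected muscarinic M1 receptor were treated with compound plus carbachol (1 uM final, an EC50 level) for 5 h at 37 °C. CCF4 loading followed for 1 h at RT; 460/530 nm ratio gave %activity.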

The nature of assay [5]: Stat Signaling Pathway (AID 446).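 Also: ME-180 cervical cancer cells given 40 pM IL-6 alongside compound; SIE-controlled beta-lactamase reporter measured as 460/530 nm FRET emission ratio; % is scaled to controls: 0 for no effect and ±100 for the full control effect.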 Summed up:
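Compound effects on IL-6-induced STAT reporter activity were measured in ME-180 cells. After overnight culture, cells were co-treated with 40 pM IL-6 for 5 hrs before beta-lactamase substrate loading at room temperature.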

Assay [6] concerns the target Glucocorticoid receptor (Homo sapiens) (UniProt P04150). The assay is described as follows: GR-GFP Redistribution (AID 450;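 active = compounds whose dose series gives a full or clear partial fitted curve of increased nuclear translocation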; also: potency is read from the fitted curve at half-maximal effect). The note with it: U2OS GR-GFP nuclear translocation, laser cytometry, 2 h.
Assay [7] shares this target. The experiment in a line: GR-EFC Redistribution (AID 451; calls by dose curve; also: potency is read from the fitted curve at half-maximal effect). The note with it: CHO-K1 GR-EFC translocation, beta-gal luminescence, 2 h. In short, it runs like this: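 CHO-K1 cells stably expressing nuclear-localized β-gal enzyme acceptor and GR fused C-terminally to the enzyme donor fragment; ligand-driven nuclear translocation restores β-gal by complementation. Compounds titrated up to 46 uM final, 2 h at 37 °C; luminescence read.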

Assay [8] in a line: Cell Viability - BJ (AID 421; calls by dose curve;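 also: potency is read from the fitted curve at half-maximal effect; cells exposed to compound for 40 hours at 37 °C before readout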). The note with it: BJ fibroblast viability, qHTS. Summed up:
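Luminescent ATP signal (CellTiter-Glo, 20 min at room temperature) served as the read-out of viable BJ cells after 40 hours of compound treatment. Responses were scaled between DMSO and 100 uM tamoxifen, and AC50 values were obtained by Hill modeling.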

Assay [9] is described as follows: Cell Viability - Jurkat (AID 426;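 active = dose-dependent loss of cell ATP signal giving a full or clear fitted curve, ranked by lower potency value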; also: potency is read from the fitted curve at half-maximal effect). The note with it: qHTS. In short, it runs like this:
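Cytotoxicity was scored as loss of cellular ATP, measured by luciferase-based luminescence, in Jurkat clone E6-1 cells after 40 h compound treatment; tamoxifen and doxorubicin served as positive controls.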

Assay [10] is described as follows: Cell Viability - Hek293 (AID 427;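 active = compounds whose dose-response curve shows a full or clear partial loss of cell viability, called from curve shape rather than a numeric limit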;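 also: potency is read from the fitted curve at half-maximal effect; cells exposed to compound for 40 hours at 37 °C before reading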). The note with it: qHTS. Summed up:
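Luminescent ATP read-out (CellTiter-Glo, 20 min RT) after 40 hr compound exposure at 37 °C in complete medium. Signal normalized to DMSO (basal) and 100 uM tamoxifen (100% inhibition); concentration-response fitted with the standard Hill equation to give AC50.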
Background: Quantitative high-throughput screening tests each substance at several concentrations.

Assay [11] is described as follows: Cell Viability - HepG2 (AID 433; calls by dose curve;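 also: potency is read from the fitted curve at half-maximal effect; potency for ATP loss meaning cytotoxicity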). The note with it: qHTS. Summed up:
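HepG2 cells, 1500 per well, treated 40 hr at 37 °C in complete medium; viability from intracellular ATP by CellTiter-Glo luminescence. Normalized to DMSO and 100 uM tamoxifen; AC50 from Hill fit of qHTS concentration-response.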

Assay [12] is described as follows: Cell Viability - MRC5 (AID 434; calls by dose curve;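 also: potency is read from the fitted curve at half-maximal effect; potency reflects cytotoxicity seen as loss of intracellular ATP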). The note with it: MRC5 lung fibroblast viability, qHTS. In short, it runs like this: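 Decrease in intracellular ATP, quantified by luciferase light output, reflects compound toxicity toward MRC5 cells exposed for 40 hr in complete culture medium. Concentration-response curves, scaled between DMSO and 100 uM tamoxifen, gave AC50 values.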

Assay [13] is described as follows: Cell Viability - SK-N-SH (AID 435; calls by dose curve;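 also: potency is read from the fitted curve at half-maximal effect; compound exposure lasted 40 h at 37 °C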). The note with it: SK-N-SH neuroblastoma cell viability qHTS. Summed up: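 SK-N-SH neuroblastoma cells (1500/well) treated 40 h at 37 °C in complete medium; viability read as cellular ATP by CellTiter-Glo luminescence. Normalized to DMSO and 100 uM tamoxifen; AC50 from Hill fits of qHTS concentration-response.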
A short description of assay [14]: Cell Viability - N2a (AID 540; active = well fitted curve in the direction sought with a large enough effect; an effect the other way counts as inactive or inconclusive; also: nearly all actives have a fitted effect of over 45% in size; also: potency is read from the fitted curve at half-maximal effect;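 as to activity change, negative = cytotoxicity: plate controls were DMSO alone for no effect and tamoxifen control for full effect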). The note with it: N2a mouse neuroblastoma cell viability; activity change, negative = cytotoxicity: at 92.2 µM (top of the series). In short, it runs like this:
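In this qHTS cytotoxicity screen, ATP-dependent luciferase luminescence reports viable N2a cells after a 40 hr compound exposure in complete culture medium. Potencies are AC50 values from standard Hill equation fits.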

The nature of assay [15]: Cell Viability - NIH 3T3 (AID 541; active = well fitted curve in the direction sought with a large enough effect; an effect the other way counts as inactive or inconclusive;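 also: plate controls were DMSO alone for no effect and tamoxifen positive control for full effect; nearly all actives have a fitted effect of over 25% in size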). The note with it: NIH 3T3 cell viability, qHTS; activity change, negative = cytotoxicity: at 92.2 µM (top of the series). In short, it runs like this: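 In this cytotoxicity screen, acute toxicity is scored as an ATP drop measured by CellTiter-Glo in NIH 3T3 fibroblasts following a 40 hr, 37 °C incubation with compound.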
Assay [16] is described as follows: Cell Viability - HUV-EC-C (AID 542; active = well fitted curve in the direction sought with a large enough effect; an effect the other way counts as inactive or inconclusive; also: nearly all actives have a fitted effect of over 35% in size; also: potency is read from the fitted curve at half-maximal effect). In short, it runs like this: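 Concentration-dependent ATP loss in HUV-EC-C cells is the measure. Exposure lasts 40 hr at 37 °C; luminescence follows CellTiter-Glo addition, and Hill fits give AC50.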
Assay [17] can be described thus: Cell Viability - H-4-II-E (AID 543; active = well fitted curve in the direction sought with a large enough effect; an effect the other way counts as inactive or inconclusive; also: nearly all actives have a fitted effect of over 35% in size; also: potency is read from the fitted curve at half-maximal effect). Summed up:
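AC50 from Hill-modelled qHTS concentration-response curves. H-4-II-E rat hepatoma cells in complete medium, 40 hr exposure at 37 °C, viability by CellTiter-Glo ATP luminescence.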

Assay [18] is described as follows: Cell Viability - SH-SY5Y (AID 544; active = well fitted curve in the direction sought with a large enough effect; an effect the other way counts as inactive or inconclusive;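 also: 0% = DMSO alone and -100% = 100 µM tamoxifen; nearly all actives have a fitted effect of over 55% in size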). Summed up:
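Quantitative HTS in SH-SY5Y neuroblastoma cells, 40 hr treatment at 37 °C, ATP content by luciferase luminescence; AC50 from Hill fits.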

Assay [19] is described as follows: Cell Viability - Renal Proximal Tubule (AID 545; active = well fitted curve in the direction sought with a large enough effect; an effect the other way counts as inactive or inconclusive; also: nearly all actives have a fitted effect of over 40% in size; also: potency is read from the fitted curve at half-maximal effect;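 as to activity change, negative = cytotoxicity: 0% = DMSO only and -100% = 100 µM tamoxifen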). In short, it runs like this: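 Rat renal proximal tubule primary cells, 1000/well, exposed to compounds for 40 hr at 37 °C in complete medium; cellular ATP read by CellTiter-Glo luminescence. AC50 from concentration-response fitted with standard Hill equation.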
The nature of assay [20]: Cell Viability - Mesenchymal (AID 546; active = well fitted curve in the direction sought with a large enough effect; an effect the other way counts as inactive or inconclusive;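 also: cells exposed to compound for 40 hours before reading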; also: potency is read from the fitted curve at half-maximal effect;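 as to activity change, negative = cytotoxicity: 0% = DMSO only and -100% = 100 µM tamoxifen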). The note with it: mesenchymal cells viability, qHTS; activity change, negative = cytotoxicity: at 91.7 µM (top of the series). In short, it runs like this:
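In this qHTS cytotoxicity format, glomerulus-derived human mesenchymal kidney cells received compound for 40 hr, then luciferase-based ATP quantitation. Concentration-response data were fitted with the Hill equation.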

Values joined by “and” are separate entries in the source; they are usually repeats but may differ in a detail not shown here. Equal entries are not always repeated. Values without a mark were called inactive. Inconclusive results are not listed. Active and inactive are the calls of the source. Unless noted, calls follow the shape of the dose curve; as a rule, active = well fitted curve in either direction with a large enough effect (not every such curve was filed as active); inconclusive = small, poorly fitted or top-dose-only effect, or another doubt; inactive = flat fitted curve, though single readings scatter. Where only a bound is given, the exact number is not on record here.

Glucocorticoid receptor (Homo sapiens), sequence (P04150 whole entry, looked up, the tested form may be a part): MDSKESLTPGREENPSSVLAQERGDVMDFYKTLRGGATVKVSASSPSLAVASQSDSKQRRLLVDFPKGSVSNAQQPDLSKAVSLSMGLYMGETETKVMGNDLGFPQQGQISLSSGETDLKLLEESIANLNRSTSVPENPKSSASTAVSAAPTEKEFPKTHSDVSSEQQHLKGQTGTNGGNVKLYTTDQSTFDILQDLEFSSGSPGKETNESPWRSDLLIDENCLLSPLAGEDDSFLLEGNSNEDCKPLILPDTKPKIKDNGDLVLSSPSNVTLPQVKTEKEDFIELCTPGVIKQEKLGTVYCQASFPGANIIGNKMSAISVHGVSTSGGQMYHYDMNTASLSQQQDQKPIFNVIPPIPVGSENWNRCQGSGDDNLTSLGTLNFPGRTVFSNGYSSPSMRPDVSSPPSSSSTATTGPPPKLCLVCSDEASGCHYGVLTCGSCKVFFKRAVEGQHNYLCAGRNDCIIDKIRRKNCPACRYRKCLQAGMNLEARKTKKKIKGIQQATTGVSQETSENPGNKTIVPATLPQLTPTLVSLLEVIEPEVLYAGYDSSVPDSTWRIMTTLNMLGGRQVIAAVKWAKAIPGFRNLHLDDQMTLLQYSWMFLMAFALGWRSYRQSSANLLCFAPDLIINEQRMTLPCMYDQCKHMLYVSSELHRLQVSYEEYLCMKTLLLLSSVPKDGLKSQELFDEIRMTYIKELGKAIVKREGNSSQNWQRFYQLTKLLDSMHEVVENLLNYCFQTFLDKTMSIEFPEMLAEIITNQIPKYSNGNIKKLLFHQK
Cytochrome P450 1A2 (Homo sapiens), sequence (P05177 whole entry, looked up): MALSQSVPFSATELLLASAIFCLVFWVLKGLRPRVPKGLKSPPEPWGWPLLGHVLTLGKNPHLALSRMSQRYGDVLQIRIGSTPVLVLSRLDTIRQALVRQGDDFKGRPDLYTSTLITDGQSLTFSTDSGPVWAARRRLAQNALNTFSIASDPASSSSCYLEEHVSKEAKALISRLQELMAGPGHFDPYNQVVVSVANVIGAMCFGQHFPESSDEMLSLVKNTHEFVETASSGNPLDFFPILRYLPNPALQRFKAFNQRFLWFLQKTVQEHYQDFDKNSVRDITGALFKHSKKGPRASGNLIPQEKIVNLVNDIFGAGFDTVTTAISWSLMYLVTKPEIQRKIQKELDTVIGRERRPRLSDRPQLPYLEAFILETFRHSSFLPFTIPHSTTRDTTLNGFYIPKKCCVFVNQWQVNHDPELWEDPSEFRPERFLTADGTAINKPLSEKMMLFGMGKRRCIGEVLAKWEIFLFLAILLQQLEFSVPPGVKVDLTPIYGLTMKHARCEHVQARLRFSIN

As to `Cc1ccc(O)cc1`, the result in [1] was inactive.

Regarding `NC(=O)CN1CCCC1=O`, the outcome in [2], in [5] and in [1] was inactive. The Potency entry in assay [3] is “inactive”. Moreover, the activity change, negative = inhibition in [4] (at 17.2 µM (top of the series)) is -0.917%; in assay [4] (at 38 µM (top of the series)), 1.7%. Moreover, the Potency is > 46 µM and > 20.6 µM in [6]; > 46 µM and > 20.6 µM in assay [7].

For `O=C(CCCN1CCC(n2c(=O)[nH]c3ccccc32)CC1)c1ccc(F)cc1`, the call in [2], in [5] and in [1] was inactive. Moreover, the Potency result in [3] is “inactive”. For the same compound, the Potency in assay [6] and in assay [7] was over 20.6 µM each time.

With `c1ccc2nc(N3CCNCC3)ccc2c1`, the compound was called inactive in assay [2], in [5] and in [1]. The Potency in [3] was 1.58 µM (active) and 1.26 µM (active) and 251 nM (active); in [6] it was > 46 µM and > 20.6 µM; in assay [7], > 46 µM and > 20.6 µM. Besides, the activity change, negative = inhibition in assay [4] (at 17.2 µM (top of the series)) was -7.47%; in assay [4] (at 38 µM (top of the series)), -5.87%.

For the compound `COc1ccc(C(=O)N2CCCC2=O)cc1`, the call in [2], in assay [5] and in [1] was inactive. Moreover, the figures for the activity change, negative = inhibition in assay [4] (at 17.2 µM (top of the series)) and in [4] (at 38 µM (top of the series)) were -27.3% and 11.8%, respectively. Besides, the Potency in assay [6] is > 46 µM and > 20.6 µM; in [7], over 46 µM.

For the compound `CCC(=O)O[C@H]1CC[C@H]2[C@@H]3CCC4=CC(=O)CC[C@]4(C)[C@H]3CC[C@]12C`, the compound was called inactive in assay [2], in [5] and in assay [1]. Also, in [3], the Potency result was “inactive”. Also, the Potency in assay [6] and in assay [7] was over 20.6 µM in each case.

Consider `O=C1NCN(c2ccccc2)C12CCN(CCCOc1ccc(F)cc1)CC2`, for which the Potency in assay [6] and in assay [7] was over 46 µM in each case. The result in assay [1] was inactive.

As to `COP(=O)(OC)C(O)C(Cl)(Cl)Cl` (centres undefined), the compound was classed as inactive in [2] and in assay [5]. In [6], the Potency was over 20.6 µM.

With `CCCCCCCCC(=O)NCc1ccc(O)c(OC)c1`, the compound was classed as inactive in assay [2] and in [5]. For the same compound, the Potency in assay [3] was 12.6 µM (active); in assay [6] it was over 46 µM; in [7] it was over 46 µM. Also, the activity change, negative = inhibition in assay [4] (at 38 µM (top of the series)) was 6.44%.

For the compound `CC(C)[N+](C)(CCC(C(N)=O)(c1ccccc1)c1ccccc1)C(C)C`, the result in assay [2], in assay [5] and in [1] was inactive. In assay [3], the Potency entry was “inactive”. In addition, the Potency in [6] and in [7] was over 20.6 µM throughout.

As to `Oc1ccc2[nH]cc(CCCCN3CC=C(c4ccccc4)CC3)c2c1`, the Potency was 31.6 µM (active) in assay [3], over 46 µM in assay [6] and over 46 µM in assay [7].

As for `CCCCCCCCCCCC[N+](C)(C)CCOc1ccccc1`, the Potency was 13.7 µM (active) in assay [8]; 25.2 µM (active) in assay [9]; 29.6 µM (active) in [10]; 58.8 µM (active) in assay [11]; 14.5 µM (active) in assay [12]; 24.5 µM (active) in assay [13]. Moreover, the Potency in assay [14] was 7.94 µM (active); in assay [16], 31.6 µM (active); in [17], 39.8 µM (active); in assay [19], 12.6 µM (active); in [20], 25.1 µM (active). Moreover, the outcome in [1] was inactive. Besides, the activity change, negative = cytotoxicity in [15] is -137% (active). For the same compound, in [18], the Potency entry was “inactive”.

Take `Oc1c(Br)cc(Br)cc1Br`: the Potency in assay [8], in [10], in assay [11], in assay [12] and in assay [13] was over 92 µM throughout. Moreover, in assay [1], the result was inactive. In addition, the Potency entry in assay [14], in [15], in assay [16], in assay [17], in assay [18] and in [19] was “inactive” throughout. Besides, the Potency entry in assay [20] was “inactive”.

For the compound `C[N+]1(C)[C@@H]2CC[C@H]1CC(OC(=O)C(CO)c1ccccc1)C2` (some centres undefined), the compound was called inactive in assay [2] and in assay [5]. Besides, the activity change, negative = inhibition in assay [4] (at 17.2 µM (top of the series)) was -95.4% (active) and -94.2% (active). Further, the Potency in [6] is over 20.6 µM.

For the compound `COc1ccc(CN2CCNCC2)c(OC)c1OC`, the compound was called inactive in assay [2], in assay [5] and in assay [1]. Besides, the activity change, negative = inhibition in assay [4] (at 17.2 µM (top of the series)) was -8.2%. The Potency in assay [6] and in assay [7] was over 20.6 µM throughout.

These data come from PubChem BioAssay (NCATS).
